PKM2 activator = qHTS Assay for Activators of Human Muscle isoform 2 Pyruvate Kinase | Potency, µM (series often up to 57.5 µM), without a hit: at the top dose activation, most hits filed as activators | purified PKM2, Kinase-Glo ATP luminescence, activation; response scale: 0% is enzyme alone, no compound | Pyruvate kinase PKM (Homo sapiens), P14618 | 260,000 compounds, 0.34% hits; also: % is scaled to controls: 0 for no effect and ±100 for the full control effect; nearly all actives have a fitted effect of over 55% in size
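ATP formation by purified human PK-M2, quantified via coupled luciferase luminescence after 1 h at room temperature with 0.1 mM ADP and 0.5 mM PEP final.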
PGK inhibitor = qHTS Assay to Find Inhibitors of Phosphoglycerate Kinase. PGK/GAPDH coupled, Kinase-Glo luminescence, 60 min. Potency, µM (top dose mostly 57.5 µM), for inactives: at the top dose activity change, negative = inhibition, actives largely listed as inhibitors. 380,000 compounds, 0.043% hits. AID 602233, 2012; also: % is scaled to controls: 0 for no effect and ±100 for the full control effect; nearly all actives have a fitted effect of over 60% in size
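Recombinant glycosomal PGK reaction used 1,3-bisphosphoglycerate generated in-well by GAPDH (100nM final) in 100mM TEA pH 7.6, 5mM MgCl2, 0.01% Tween-20. After 60 minutes at room temperature, ATP was read by Kinase-Glo Plus luminescence end-point.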
ELG1 DNA repair = qHTS screen for small molecules that inhibit ELG1-dependent DNA repair in human embryonic kidney (HEK293T) cells expressing luciferase-tagged ELG1. Potency, µM (titrated, usually from 46.1 µM), for the others: at the highest dose activity change, negative = inhibition, hits mostly inhibitors. 330,000 compounds, 2.3% hits. HEK293T ELG1-luciferase reporter, luminescence, 16 h; DNA damage induced by 5-fluorouridine; also: % is scaled to controls: 0 for no effect and ±100 for the full control effect; nearly all actives have a fitted effect of over 55% in size
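Luminescence from the luciferase reporter, measured 30 min after ONE-Glo reagent at room temperature, was the read-out. Beforehand, 2,000 cells per well were exposed for 16 hr at 37 °C to 5-fluorouridine together with compound or vehicle.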
Rango complex inh = qHTS Assay for Inhibitors of Rango (Ran-regulated importin-beta cargo) - Importin beta complex formation | Importin subunit beta-1 (Homo sapiens), Q14974 | Rango CFP/YFP FRET sensor + importin beta, 45 min | Potency, µM (highest dose often 92.2 µM), for inactives: top-dose inhibition of complex formation | 340,000 compounds, 0.031% hits; calls by dose curve;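 also: 0% = DMSO wells and 100% = buffer wells lacking importin beta; nearly all actives have a fitted effect of over 15% in size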
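FRET biosensor (snurportin 1 IBB flanked by EYFP and cerulean), 50 nM, with compound 5 min, then 0.125 microM importin beta in PBS, 1 mM DTT, 0.02% Tween-20, 0.1% BSA. CFP/YFP ratio read after 45 min at room temperature; pre-read flags interference.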
Rango release inh = qHTS Assay for Inhibitors of RanGTP induced Rango (Ran-regulated importin-beta cargo) - Importin beta complex dissociation; Snurportin-1 (Homo sapiens) + GTP-binding nuclear protein Ran (Homo sapiens) + Importin …; Biochemical FRET Rango-importin beta, RanGTP-induced dissociation; Potency, µM (series often up to 46.1 µM), for the others: top-dose activity change, negative = inhibition; 340,000 compounds, 0.071% hits; AID 540253, 2011; calls by dose curve; also: % of control where 0% means no effect; nearly all actives have a fitted effect of over 45% in size
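Compounds preincubate 5 min with complex of recombinant Rango and importin beta in PBS with 1 mM DTT. Ran (0.6 uM) loaded with 2 mM GTP plus 0.2 uM RCC1 starts dissociation; FRET is recorded 45 min later.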
Tb PFK block = qHTS Assay to Find Inhibitors of T. brucei phosphofructokinase. ATP-dependent 6-phosphofructokinase (Trypanosoma brucei brucei), O15648. AID 485367, 2010. T. brucei PFK, ADP-Glo luminescence. 330,000 compounds, 0.17% hits. Potency, µM (top dose mostly 57.5 µM), without a hit: top-dose activity, negative = inhibition, most hits filed as inhibitors;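 also: 0% = uninhibited 1x PFK enzyme wells and -100% = no-enzyme wells; nearly all actives have a fitted effect of over 60% in size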
Target sequence (O15648 whole entry, looked up): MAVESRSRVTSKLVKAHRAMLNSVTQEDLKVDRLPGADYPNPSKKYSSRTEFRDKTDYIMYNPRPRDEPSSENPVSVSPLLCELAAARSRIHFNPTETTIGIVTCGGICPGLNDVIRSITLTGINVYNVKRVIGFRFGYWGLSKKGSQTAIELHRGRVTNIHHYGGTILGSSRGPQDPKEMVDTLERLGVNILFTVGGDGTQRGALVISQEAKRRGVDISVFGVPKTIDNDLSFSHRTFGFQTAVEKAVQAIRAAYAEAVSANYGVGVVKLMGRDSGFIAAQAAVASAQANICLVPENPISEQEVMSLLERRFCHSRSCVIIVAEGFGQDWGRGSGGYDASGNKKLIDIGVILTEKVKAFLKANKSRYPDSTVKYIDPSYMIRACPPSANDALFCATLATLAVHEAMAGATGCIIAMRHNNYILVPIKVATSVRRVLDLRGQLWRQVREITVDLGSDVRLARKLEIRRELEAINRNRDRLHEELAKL
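In TEA buffer at pH 8.0 with 5 mM MgCl2, enzyme (1.25 nM) converted F6P (0.5 mM) and ATP (0.1 mM) for 45 min at room temperature. ADP product was read by luciferase luminescence.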
An asterisk follows results filed as active; i = inactive; ? = inconclusive; . = no result given; [ ] = dose if it differs, or a comment. The list is not random: actives were taken first. Their share in the collection is about 2.4%. Unless noted, calls follow the shape of the dose curve; as a rule, active = well fitted curve in the direction sought with a large enough effect; inconclusive = small, poorly fitted or top-dose-only effect, or another doubt; inactive = no such curve, though single readings can be large; an effect the other way counts as inactive or inconclusive. Potency is read from the fitted curve at half-maximal effect.

SMILES	PKM2 activator	PGK inhibitor	ELG1 DNA repair	Rango complex inh	Rango release inh	Tb PFK block
Cc1ccc(-c2csc3ncnc(N4CCN(c5ccccc5O)CC4)c23)cc1	.	i	5.8µM*	-1.1%	16.0%	-5.2%
C=CC[C@H](CC(=O)N(CCO)Cc1ccccc1)C(=O)N[C@@H](COC(=O)[C@@H](CC=C)CC(=O)OC(C)(C)C)Cc1c[nH]c2ccccc12	.	-6.4%	18.3µM*	-0.6%	3.4%	-6.3%
CCOc1ccc2ncc(S(=O)(=O)c3ccc(C)cc3)c(N3CCC4(CC3)OCCO4)c2c1	12.3%	-1.7%	18.4µM*	-0.5%	-1.6%	-1.4%
COCc1ccc(C(=O)Nc2ccccc2C(=O)NCc2cccnc2)cc1	1.0%	-10.3%	5.6%	2.0%	6.3%	-0.8%
COc1ccc(/C=N/NC(=O)c2cc(-c3ccccc3OC)nc3ccccc23)cc1COC(C)=O	-2.0%	-9.1%	?	3.8%	1.6%	1.6%
COC(=O)c1cc(S(=O)(=O)NC2CCCCC2)cn1C	.	-0.3%	?	-0.2%	-2.5%	1.4%
Cc1oc(-c2ccccc2F)nc1CS(=O)CC(=O)NC1CCCCC1 (stereo not given)	-33.3%	-9.8%	3.2%	0.4%	-4.0%	0.8%
Brc1ccc(-c2ccc(/C=N/Nc3nncc(-c4ccccc4)n3)o2)cc1	10.2%	-1.6%	?	-4.8%	-2.6%	2.0%
Nc1cc2ccncc2c2ccccc12	-1.3%	1.1%	1.83µM*	?	?	-6.7%
O=C(NCc1cccnc1)c1ccc(-c2ccc(Cl)cc2)o1	6.7%	.	-2.5%	5.0%	7.2%	0.7%
CCOc1ccccc1N(CC(=O)Nc1cccc(OC)c1)S(=O)(=O)c1ccccc1	-12.2%[11.5 µM]	0.8%	-0.4%	-0.7%	-9.9%	1.1%
COc1ccc(CCNc2oc(COc3ccccc3F)nc2C#N)cc1	1.9%	7.3%	4.8%	?	-23.9%	-3.5%
COc1cc(/C=N/NC(=O)c2cc(-c3ccccc3)sc2N)cc(OC)c1OC	6.3%	4.2%	23.1µM*	?	-6.2%	0.8%
N=C(N)SCc1ccc(Cl)cc1Cl	-6.7%	-7.9%	10.3µM*	?	2.6%	?
O=c1c2sc3ccccc3c2n(Cc2cccc(F)c2)c(=O)n1CCc1ccccc1	.	i	.	.	.	.
O=C(c1cc2nc(-c3ccc(F)cc3)cc(C(F)(F)F)n2n1)N1CCCCC1c1cccnc1 (stereo not given)	-1.9%	-4.9%	8.2µM*	-2.7%	-12.4%	3.7%
O=C(NC(=S)N1CCOCC1)c1cn(-c2ccccc2)nc1-c1ccccc1	.	-7.1%	18.3µM*	1.8%	6.8%	-13.0%
CCN1C[C@@H]2[C@@H]3C(=O)N(Cc4ccccc4)C(=O)[C@@H]3[C@](Cc3ccccc3)(C(=O)OC)N2C1=NC	.	-2.4%	15.8%	-4.2%	-12.8%	-2.1%
COc1ccc2cc3cc(C(=O)N4CCN(Cc5ccc6c(c5)OCO6)CC4)oc3nc2c1	3.2%	0.9%	23.1µM*	0.9%	-10.0%	-2.6%
CC(=O)Nc1ccc2c(c1)OCCOCCOc1cc(NC(C)=O)ccc1OCCO2	5.9%	i	-4.1%	5.1%	-2.7%	1.0%
O=C(OCC(=O)N1CCN(C(=O)c2ccco2)CC1)c1cc(-c2cccc(Br)c2)nc2ccccc12	4.3%	-1.3%	16.4µM*	-1.9%	-12.8%	0.5%
O=C(COc1ccccc1C(=O)N/N=C\c1ccc(O)c(O)c1)N/N=C/c1ccc(O)c(O)c1	?	2.24µM*	-0.1%	-0.6%	-0.1%	?
COc1ccc(OC)c(NC(=O)CSc2c3c(nc4ccccc24)CCCC3)c1	.	6.0%	.	.	.	.
Cc1cccc(NC(=O)C2CCN(c3nc4ccccc4[nH]3)CC2)c1C	.	-8.5%	.	.	.	.
O=C(Cc1cccs1)N/N=C\c1ccc([N+](=O)[O-])s1	5.4%	-6.5%	14.6µM*	0.3%	-17.4%	-8.6%
SMILES	PKM2 activator	PGK inhibitor	ELG1 DNA repair	Rango complex inh	Rango release inh	Tb PFK block
Cc1cccc(NS(=O)(=O)c2ccc3c(c2)CCC(=O)N3)c1	3.98µM*	-6.4%	-5.9%	0.2%	18.8%	-21.0%
CCC1CCCCN1S(=O)(=O)c1ccc(NC(=O)c2ccncc2)cc1 (stereo not given)	-4.5%	-1.1%	5.17µM*	-0.3%	8.8%	-5.1%
O=C(Nc1ccncc1)c1ccccc1F	-1.7%	i	10.3µM*	5.5%	-8.2%	2.0%
CS(=O)(=O)Nc1ccc(S(=O)(=O)N2CCCCCC2)cc1	1.5%	-5.8%	0.2%	-0.2%	1.0%	-11.0%
Cc1[nH]n(-c2ccccc2)c(=O)c1/C=N/NC(=O)c1cccc([N+](=O)[O-])c1	-2.6%	8.9%	0.0%	0.5%	1.0%	-1.1%
COc1ccc2c(c1)O/C(=C\c1sccc1C)C2=O	-11.4%	-1.4%	?	?	10.3µM*	0.0%
CC1(COS(N)(=O)=O)CCCCC1	0.8%	6.1%	17.1%	4.3%	1.5%	4.4%
COc1ccccc1OCCn1c(C)c(C=O)c2ccccc21	-3.5%[11.5 µM]	i	11.6µM*	4.7%	22.2%	2.3%
COc1ccc(CCNc2nc3ccccc3n3cnnc23)cc1OC	-1.4%	-9.1%	?	-1.2%	-5.2%	1.9%
Cc1ccccc1C(=O)Nc1ccnn1C1CCN(Cc2cnn(C)c2)CC1	2.9%	i	2.4%	-0.8%	-4.3%	-1.0%
